According to PubChem BioAssay (NCATS):
Results filed as inconclusive are left out. A call without a number means that no potency is given here. Active and inactive are the calls of the source. Calls come from the whole dose curve; as a rule, active = well fitted inhibition curve with a large enough effect; inconclusive = small, poorly fitted or top-dose-only effect; inactive = flat fitted curve, though single readings scatter.
Potency is the fitted concentration of half-maximal effect.

Test: P-glycoprotein substrates identified in KB-8-5-11 adenocarcinoma cell line, qHTS therapeutic library screen (AID 1346987); note: nearly all actives have a fitted effect of over 65% in size
Conditions: KB-8-5-11 (P-gp overexpressing) viability, CellTiter-Glo, 72 h; series mostly up to 44.5 µM
Source text: The ATP-binding cassette transporters P-glycoprotein (P-gp) is known to limit brain penetration of many chemotherapy drugs. […] As such, we developed a high-throughput screen (HTS) to identify substrates of P-gp from a series of chemical libraries including the National Center for Advancing Translational Sciences Pharmaceutical Collection NPC, 2,816 compounds), testing a total of 10,804 compounds, most of which have known mechanisms of action. We used the CellTiter-Glo viability assay to test library compounds against the parental KB-3-1 human cervical adenocarcinoma cell line and the colchicine-selected sub-line KB-8-5-11 that over-expresses P-gp. KB-8-5-11 cells were also tested in the presence of a P-gp inhibitor (tariquidar) to assess reversability of transporter-mediated resistance. Of the tested compounds, a total of 90 P-gp substrates were identified including 55 newly identified P-gp substrates. Substrates were confirmed using an orthogonal killing assay against HEK-293 cells transfected with P-gp. As exemplars, we confirmed that […] (cyclin-dependent kinase inhibitor); AT9283, (Janus kinase 2/3 inhibitor); ispinesib (kinesin spindle protein inhibitor); gedatolisib (PKI-587, phosphoinositide 3-kinase/mammalian target of rampamycin inhibitor); GSK-690693 (AKT inhibitor); and KW-2478 (heat shock protein 90 inhibitor) were substrates , and direct ATPase stimulation was assessed. ABCG2 was also found to confer high levels of resistance to AT9283, GSK-690693 and gedatolisib, while ispinesib, AT7519 and KW-2478 were weaker substrates.
The HeLa derivative cell line, KB-3-1, and its colchicine-selected, P-gp-overexpressing subline, KB-8-5-11 were maintained in DMEM with 10% FCS and Pen/Strep with glutamine at 37 degree C in 5% CO2. For KB-8-5-11 cells, colchicine was added to the medium at a concentration of 100 ng/mL. HEK-293 cells transfected with empty vector (pcDNA) or vector containing human ABCB1 (MDR-19) or ABCG2 (R-5) have been described previously (Robey, Lin, Qiu, Chan & Bates, 2011) and were maintained in EMEM supplemented with 10% FCS, Pen/Strep and glutamine with 2 mg/ml G418 to select for the expression of the transporter. Cultures were confirmed to be free of mycoplasma infection using the MycoAlert Mycoplasma Detection Kit (Lonza, Walkersville, MD). For the screen, assay medium was identical to culture medium except for KB-8-5-11 where colchicine was excluded from the medium.
All cell lines were plated into 1536-well plates at 500 cells/well in 5 uL media. Compounds were then pinned in dose-response using a 1536-head pin tool (Kalypsis, San Diego, CA) and plates were incubated at 37 degree C in 5% CO2 for an additional 72 h. CellTiter-Glo reagent (Promega) was dispensed into the wells, incubated for 5 min and luminescence was read on a ViewLux instrument (Perkin-Elmer). Cytotoxic compounds were defined as those that yielded a curve class of -1.1, -1.2, -2.1, -2.2, -2.3, or -2.4, a maximum response of >50% and an AC50 of < 10 uM. Cherry-picked hits from screening analysis were tested with both the KB pair of cell lines, and the pcDNA (empty vector control) and MDR-19 (P-gp overexpressing) pair were tested, in the absence and presence of tariquidar.
For O=C(NCNC(=O)NC1C(=O)NC(=O)N1CO)NC1C(=O)NC(=O)N1CO (stereo not given), the Potency was “inactive”.
In the case of Oc1ccc2c3c1O[C@H]1[C@H](N(CCCl)CCCl)CC[C@@]4(O)[C@@H](C2)N(CC2CC2)CC[C@]314, the activity change, negative = cytotoxicity is reported as 0.87% [at 9.29 µM] (inactive).
For CCN(CC)C(=O)/C(Cl)=C(\C)OP(=O)(OC)OC, the Potency was “inactive”.
In the case of Cn1sc(Cl)cc1=O, the Potency is reported as “inactive”.
With C=CCN=C=S the Potency was “inactive”.
In the case of CCc1[nH]c2ccc(OC)cc2c1CCN(C)C, the Potency is reported as “inactive”.
With CC1(C)S[C@@H]2[C@H](N)C(=O)N2[C@H]1C(=O)O the Potency was “inactive”.
For COC(=O)[C@@H]1[C@H]2CC[C@@H](C[C@H]1OC(=O)c1ccccc1)N2C, the Potency was “inactive”.
With C[C@]12C=CC(=O)C=C1CC[C@@H]1[C@@H]2CC[C@]2(C)OC(=O)CC[C@@H]12 the Potency was “inactive”.
With CN(C(=O)Cc1ccccc1)C(CN1CCCC1)c1ccccc1 (stereo not given) the Potency was “inactive”.
For O[C@H]1[C@H]2[C@H](O)CCCN2C[C@H]1O, the Potency was “inactive”.
For C=C(C)[C@H]1O[C@H]2CC[C@@]3(C)[C@@](O)(CC[C@H]4[C@@H]5OC(C)(C)[C@H]6C[C@@H]7C(=C)Cc8c(Cl)cc9[nH]c(c5c9c8[C@@]76O)[C@@]43C)[C@]23O[C@@H]3[C@H]1O, the Potency was “inactive”.
In the case of CN1c2ccccc2C(NCCCCCCC(=O)O)c2ccc(Cl)cc2S1(=O)=O (stereo not given), the Potency is reported as “inactive”.
With CCC(=O)O[C@@](Cc1ccccc1)(c1ccccc1)[C@@H](C)CN(C)C the Potency was “inactive”.
For N#CC(C#N)=Cc1cc(O)c(O)c(O)c1, the Potency was “inactive”.
For COC1CC(OC2CCC3(C=O)C(CCC4C3CCC3(C)C(C5=CC(=O)OC5)CCC43O)C2)OC(C)C1OC1OC(CO)C(O)C(O)C1O (stereo not given), the Potency was 0.172 µM (active).
With O=C1CN(O)C(c2ccccc2)=c2cc(Cl)ccc2=N1 the Potency was “inactive”.
In the case of CCC(C)(S(=O)(=O)CC)S(=O)(=O)CC, the Potency is reported as “inactive”.
For O=C1CN=C(c2ccccc2)c2cc(Cl)ccc2N1CC1CC1, the Potency was 9.2 µM (active).
For CCc1c(C(=O)C(N)=O)c2c(OCC(=O)OC)cccc2n1Cc1ccccc1, the Potency was “inactive”.
In the case of CN1[C@H]2CC[C@@H]1[C@@H](C(=O)O)[C@@H](OC(=O)c1ccccc1)C2, the Potency is reported as “inactive”.
In the case of CCCC(C)C1(CC)C(=O)NC(=O)NC1=O (stereo not given), the Potency is reported as “inactive”.
With OC(c1ccccc1)(c1ccccc1)C1CN2CCC1CC2 (stereo not given) the Potency was “inactive”.
In the case of CC[C@H]1[C@@H]2C[C@H]3[C@@H]4N(C)c5ccccc5[C@]45C[C@@H](C2[C@H]5O)N3[C@@H]1O (stereo not given in full), the Potency is reported as “inactive”.
With c1ccc(C2(N3CCCC3)CCCCC2)cc1 the Potency was “inactive”.
In the case of CN(C)[C@H](Cc1ccccc1)c1ccccc1, the Potency is reported as “inactive”.
In the case of CCN1C[C@]2(COC(=O)c3ccccc3N3C(=O)C[C@H](C)C3=O)CC[C@H](OC)[C@@]34[C@@H]5C[C@H]6[C@H](OC)[C@@H]5[C@](O)(C[C@@H]6OC)[C@](O)([C@@H](OC)[C@H]23)[C@@H]14, the Potency is reported as “inactive”.
In the case of CC(=O)OC1CC(O)C(C)(C)C2CC(OC(C)=O)C3(C)C(CCC4(C)C(c5ccoc5)C(=O)C5OC543)C12C (stereo not given), the Potency is reported as “inactive”.
For CC(=O)OC1CN2CCC1CC2 (stereo not given), the Potency was “inactive”.
With O=[N+]([O-])c1ccccc1 the Potency was “inactive”.
For COCC1OC(=O)c2coc3c2C1(C)C1=C(C3=O)C2CCC(=O)C2(C)CC1O (stereo not given), the Potency was “inactive”.
For CC(C)CCON=O, the Potency was “inactive”.
With CC(=O)OO the Potency was “inactive”.
For Cc1ccccc1-n1c(C)nc2ccccc2c1=O, the Potency was “inactive”.
With CC(C)(O)[C@H]1O[C@H]2CC[C@@]3(C)[C@@](O)(CC[C@H]4Cc5c([nH]c6ccccc56)[C@@]43C)C2=CC1=O the Potency was “inactive”.
With COc1ccc2c3c1O[C@H]1[C@@H](O)C=C[C@H]4[C@@H](C2)NCC[C@@]341 the Potency was “inactive”.
In the case of CCNC1(c2cccs2)CCCCC1=O (stereo not given), the Potency is reported as “inactive”.
With CCNC(C)Cc1cccc(C(F)(F)F)c1 (stereo not given) the Potency was “inactive”.
In the case of CCOC(=O)/C=C(C)/C=C/C[C@@H](C)CCCC(C)C, the Potency is reported as “inactive”.
For Oc1cc(Cl)c(Cl)cc1Cl, the Potency was “inactive”.
